# A selection: hits, their analogues and other compounds. The true share with any hit is near 4%.
# MITF TRPM1 HTS – activators of MITF-driven TRPM1 promoter activity in SK-MEL-5 cells | activation, % at 12.5 µM | SK-MEL-5 TRPM1-promoter luciferase, 24 h; % of positive control, neutral wells = 0 | 300,000 tested, 0.75% active;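 active = mean activation of at least 80% with every replicate also reaching 80%; inconclusive = mean reaches 80% but some replicate falls short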;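 note: 0% = neutral control wells and 100% = parthenolide positive control wells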
# MITF TRPM1 inh – MITF TRPM1 promoter inhibition in SK-MEL-5 cells; 330,000 tested, 0.83% active; SK-MEL-5 TRPM1 promoter luciferase, 24 h; AID 488899; inhibition, % at 12.5 µM;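 active = mean inhibition across replicates of 60% or more, whatever share of single replicates reaches that level; inconclusive = some that reach 60%, reason not given; inactive = mean inhibition across replicates below 60%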
# esBAF inh – blocks esBAF chromatin remodeling in mouse ES cells; Bmi1-luciferase knock-in reporter, 24 h; 100% = twice the neutral-well signal; reporter increase, % at 12.5 µM; 350,000 tested, 2% active; in the data active = activation above about 40%; inconclusive = no clear call, values can overlap the other calls;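 note: 0% = median of the plate's neutral control wells and 100% = double that signal; a rise in the Bmi1 reporter signal indicates esBAF inhibition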
# Wnt act – activates Wnt/beta-catenin signaling in a reporter cell assay; activator, plate reader; 300,000 tested, 1.2% active; activation, % at 9.35 µM; in the data active = activation above about 30%, passing the limit was not always enough; inconclusive = no clear call, values can overlap the other calls;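 note: 0% = neutral control wells and 100% = positive control wells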
# EWS-Fli inh – inhibitors of EWS/Fli oncoprotein transcriptional activity. 350,000 tested, 0.67% active. AID 651661. inhibition, % at 12.6 µM. A673 NR0B1-luciferase reporter, viability-normalised;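 active = mean inhibition of at least 50% after viability correction, with every replicate also passing that limit; inconclusive = mean reaches 50% but only one of two replicates passes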;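 note: firefly luciferase signal divided by Alamar Blue viability fluorescence both relative to DMSO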
# PAX8 reporter – inhibitors of PAX8 transcriptional activity in RMG-I cells; 360,000 tested, 1.2% active; inhibition, % at 12.6 µM; RMG-I TPO-luciferase reporter, SteadyGlo, 24 h;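 active = mean replicate inhibition at least 60% with every replicate also reaching 60%; inconclusive = only one of the two criteria is met; inactive = mean below 60% and not all replicates reaching 60%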;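 note: luciferase light reporting Pax8 driven TPO promoter activity; plate controls were median of neutral control wells for no effect and mitoxantrone controls for full effect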
# * = called active by the depositor; u = inconclusive; x = no result shown.
SMILES,MITF TRPM1 HTS,MITF TRPM1 inh,esBAF inh,Wnt act,EWS-Fli inh,PAX8 reporter
C[C@H]1CN([C@@H](C)CO)C(=O)c2cccc(NS(=O)(=O)c3ccc(F)cc3)c2O[C@H]1CN(C)CC1CC1,x,x,5,x,-3,-7
CCSc1ccc(/C(N)=N/OC(=O)c2cccs2)cn1,108*,-111,57*,29,-88,-200
COc1ccc(C(=O)OCCc2ccc(O)cc2)cc1,130*,-129,50*,17,10,-232
CCc1c(O)nc(SCC(=O)Nc2ccccc2)n(-c2ccccc2)c1=O,2,0,1,0,-18,x
Cc1cccc(CS(=O)(=O)c2nnc([C@H](Cc3ccccc3)NC(=O)OC(C)(C)C)o2)c1,-73,75*,-3,x,x,x
CNC(=O)C[C@H]1CC[C@H]2[C@@H](COC[C@H](O)CN2Cc2ccc(Cl)c(Cl)c2)O1,x,x,-3,x,-10,-12
C[C@@H]1CN([C@H](C)CO)S(=O)(=O)c2ccc(C3=CCCCC3)cc2O[C@@H]1CN(C)C(=O)c1ccccc1,x,x,-3,x,11,x
O=C(NCC[C@H]1CC[C@H](NS(=O)(=O)c2ccc(F)cc2)[C@@H](CO)O1)c1ccccc1F,x,x,x,x,3,x
O=C(c1cccc(COc2cccc3ccccc23)c1)N1CCCC1,x,-27,74*,u,x,-78
CO[C@@H]1CN(C)C(=O)c2cc(NS(C)(=O)=O)ccc2OC[C@@H](C)N(C(=O)C2CCCCC2)C[C@@H]1C,x,x,-1,x,5,-4
CC(C)NC(=O)N1C[C@H]2[C@@H](c3ccccc31)[C@@H](CO)N2C(=O)c1ccc(F)cc1,x,x,-2,x,3,-12
COc1ccc(C(=O)NC(CO)c2nnc(SCc3ccc(Cl)c(Cl)c3)n2C)cc1 (stereo unspecified),-5,6,1,x,x,x
Cc1cc(C)cc(C(O)c2ncc(-c3ccc4ccccc4c3)[nH]2)c1 (stereo unspecified),x,x,4,-1,4,1
COc1ccccc1NC(=O)c1sc2nc(C)cc(C)c2c1N,0,-3,3,-2,-24,-28
Cc1cc(C)nc(NC(=S)NC(=O)c2ccccc2F)n1,x,x,x,7,-33,-15
Cn1c(N)c(C(=O)COC(=O)c2ccccc2C(=O)c2ccccc2)c(=O)n(C)c1=O,x,x,19,0,2,6
CC(=O)c1c(C)n([O-])c2cc(F)c(F)cc2[n+]1=O,-36,39,x,0,63*,35
O=C(Nc1ccon1)c1ccc(N2CCCCC2)c([N+](=O)[O-])c1,91*,-82,x,29,-121,-200
COc1ccccc1S(=O)(=O)N[C@@H]1CC[C@H](CCNC(=O)C2CCOCC2)O[C@@H]1CO,x,x,0,x,x,x
C[C@@H]1CCCCO[C@H](CN(C)Cc2ccccc2)[C@H](C)CN([C@@H](C)CO)C(=O)c2cc(NC(=O)Nc3ccc(C(F)(F)F)cc3)ccc2O1,x,x,3,x,3,115*
Cc1noc(C)c1C(=O)Nc1nc(-c2cccs2)cs1,42,-40,u,30*,-46,-87
CC(C)CC#Cc1ccc2c(c1)O[C@@H](CN(C)Cc1ccccc1)[C@@H](C)CN([C@H](C)CO)S2(=O)=O,x,x,-2,x,-4,x
C[C@@H]1CCCCO[C@H](CN(C)S(C)(=O)=O)[C@H](C)CN([C@@H](C)CO)C(=O)c2cc(NC(=O)Nc3ccc(F)cc3)ccc2O1,x,x,0,x,-4,13
Nc1cc(OCC(F)(F)F)cc([N+](=O)[O-])c1,-5,7,x,x,x,-3
CC(=O)Nc1cccc(NC(=O)C(=O)c2cn(CC(=O)N3CCCC3)c3ccccc23)c1,x,x,47*,x,-54,-75
SMILES,MITF TRPM1 HTS,MITF TRPM1 inh,esBAF inh,Wnt act,EWS-Fli inh,PAX8 reporter
CCCc1nc2oc3ccccc3c(=O)c2c(=O)n1-c1ccc(C)cc1,x,x,x,49*,-103,-49
COc1ccc(S(=O)(=O)Nc2ccc3c(c2)C(=O)N(C)C[C@@H](OC)[C@H](C)CN(Cc2cc(F)ccc2F)[C@H](C)CO3)cc1,x,x,9,x,5,x
C[C@H]1CCCCO[C@H](CN(C)S(=O)(=O)c2ccccc2)[C@@H](C)CN([C@@H](C)CO)C(=O)c2cc(NS(C)(=O)=O)ccc2O1,x,x,-1,x,3,7
CCSc1nsc(NC(=O)Nc2cccc(F)c2)n1,x,43,-16,-2,-25,90*
NNc1nc(-c2ccccc2Cl)nc2ccccc12,-8,9,8,4,2,31
CC(=O)c1c(C)[nH]c(C(=O)Nc2nc(C)cs2)c1C,-29,31,-70,0,74*,58
C=CCc1ccc(OCc2ccc(C(=O)Nc3ccc(NC(C)=O)cc3)o2)c(OC)c1,39,-31,47*,20,-61,-11
C#CCN(CC=C(C)C)[C@H](CO)c1ccccc1,x,x,x,x,-5,-6
CCN(CC)c1ccc2cc(-c3nnc(-c4ccccc4)o3)c(=O)oc2c1,64,-71,46*,x,x,x
CN(C)CC(=O)Nc1ccc2c(c1)[C@H]1C[C@H](CC(=O)NC3CCCC3)O[C@H](CO)[C@H]1O2,x,x,4,x,4,7
CCOC(=O)c1csc(-c2ccc(OC)c(OC)c2)n1,32,-29,x,6,-1,-1
CC1CCCC(C)N1C(=O)c1cc(-c2cccs2)on1 (stereo unspecified),78,-76,48*,x,x,x
Fc1ccc2cc(CCO[C@H]3CCCCO3)ncc2c1,40,-42,-29,32*,33,-188
CCn1c2ccccc2c(=O)c2ccccc21,6,0,-3,-1,-1,-13
COc1ccc(CN(C)C[C@@H]2OCCCC[C@H](C)Oc3ccc(NS(=O)(=O)c4ccc(C)cc4)cc3C(=O)N([C@H](C)CO)C[C@H]2C)cc1,x,x,-2,x,11,82*
O=C(O)c1ccc(-c2nc(-c3ccc(Cl)cc3)cs2)cc1,118*,-111,x,-4,-96,-195
Cc1cc(C(=O)CN2C(=O)NC3(CCCCC3)C2=O)c(C)n1Cc1ccco1,u,-85,x,73*,-84,-169
Clc1ccc(C#Cc2cccnc2)cc1,109*,-112,67*,24,-110,-132
O=C(OCc1c(-c2ccccc2)ncc2ccccc12)N1CCOCC1,101*,-100,57*,37*,-22,1
COc1ccc(C2=NOC(COc3ccc4c(C)cc(=O)oc4c3)C2)c(OC)c1 (stereo unspecified),x,x,2,-8,56*,-20
Brc1ccc(-c2cnc(-c3cccs3)o2)cc1,x,-43,67*,x,x,x

# Screens: PubChem BioAssay, Broad Institute
